Our source for the growth values is PubChem BioAssay (NCI).

Some test systems named below: T-47D breast; BT-549 breast; MDA-MB-435 melanoma; SW-620 colon; MCF7 breast; HCT-116 colon; HCC-2998 colon; KM12 colon.
Common to all, as to test: NCI-60 one-dose screen, 48 h (100 = growth as untreated, 0 = no growth, -100 = all killed)
Holding throughout (settings): 10 µM unless noted

This is part of a sample that, as a whole, favours compounds with a hit. Of some 83,000 tested, about 20% had one in any assay.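 96-well plates, one dose, 48 hours. Percent growth reported; active if below 10.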 Unmarked numbers belong to inactive results. Activity calls are given as the source filed them.

With `O=C1/C(=C/C(Cl)=C/c2ccccc2)SC(=S)N1CCc1ccc(O)cc1`, the growth was -34.4% (active) with T-47D breast; 11.6% with BT-549 breast; -30.7% (active) in the test with MDA-MB-435 melanoma; 4.79% (active) in the test on SW-620 colon; 26.4% with MCF7 breast; -62.3% (active) in the test on HCT-116 colon. The results for the growth in the test on HCC-2998 colon and in the test with KM12 colon were -68.1% (active) and -31.6% (active), respectively.

As to `COc1ccc(CCNc2nc(SC)nc(-c3cccc([N+](=O)[O-])c3)c2C#N)cc1OC`, the growth in the test with T-47D breast was 79.3%; in the test with BT-549 breast, 42.2%; in the test on MDA-MB-435 melanoma, 87.7%; in the test with SW-620 colon it was 92.9%; with MCF7 breast it was 86.8%; with HCT-116 colon it was 82%. Moreover, the growth with HCC-2998 colon was 93.6%; with KM12 colon, 99.1%.

As to `CSc1nc(NCCO)c(C#N)c(-c2cccc([N+](=O)[O-])c2)n1`, the growth in the test with T-47D breast is 94.1%; in the test with BT-549 breast, 96.6%; in the test on MDA-MB-435 melanoma, 99.8%; in the test with SW-620 colon, 101%; in the test on MCF7 breast it was 91.4%; in the test on HCT-116 colon, 96.1%. Besides, the growth with HCC-2998 colon is 102%; in the test with KM12 colon it was 98.3%.

For `CCC(=O)c1ccc(Cl)s1`, the growth was 105% with T-47D breast; 90.5% in the test on BT-549 breast; 114% in the test on MDA-MB-435 melanoma; 104% in the test on SW-620 colon; 97.8% in the test on MCF7 breast; 101% with HCT-116 colon. The results for the growth in the test on HCC-2998 colon and in the test with KM12 colon were 102% and 107%, respectively.

In the case of `COc1cc(C(=O)/C=C/c2cccnc2Nc2ccc(Cl)cc2)cc(OC)c1OC`, the growth in the test on T-47D breast is -67.3% (active); with BT-549 breast, -19.1% (active); in the test with MDA-MB-435 melanoma, -58% (active); with SW-620 colon it was -71.5% (active); in the test on MCF7 breast it was -54.4% (active); in the test on HCT-116 colon, -55.7% (active). Moreover, the growth was -84.3% (active) in the test on HCC-2998 colon and -86.8% (active) in the test on KM12 colon.

As to `FC(F)(F)c1[nH]ncc1-c1nc2ccc3n[nH]c(C#Cc4cccnc4)c3c2c2c1CCCC2`, the growth in the test on T-47D breast was 48.8%; in the test on BT-549 breast, 10.3%; in the test with MDA-MB-435 melanoma, 47.8%; with SW-620 colon, 19.2%; in the test on MCF7 breast, 33.9%; in the test with HCT-116 colon, 9.04% (active). Further, the growth is 50.4% in the test with HCC-2998 colon and 22.7% in the test with KM12 colon.

For the compound `CN(C)C(=S)N=Nc1c(O)[nH]c2ccccc12`, the growth in the test with T-47D breast is 25%; with BT-549 breast, 30.7%; in the test on MDA-MB-435 melanoma, 40.3%; in the test on SW-620 colon, 30.2%; in the test with MCF7 breast it was 17.8%; in the test on HCT-116 colon it was 3.73% (active). In addition, the results for the growth with HCC-2998 colon and in the test on KM12 colon were 23.9% and 25.9%, respectively.

Take `CCOC(=O)c1c(C)oc2ncnc(N3CCN(C(=S)Nc4ccccc4)CC3)c12`: the growth in the test on T-47D breast is 78.7%; with BT-549 breast, 92.4%; with MDA-MB-435 melanoma, 102%; in the test on SW-620 colon, 90.5%; in the test with MCF7 breast it was 93.1%; with HCT-116 colon, 97.3%. Moreover, the growth with HCC-2998 colon was 99.3%; with KM12 colon, 96.4%.

`CCOC(=O)c1c(CN2CCN(C)CC2)nc2ccc(Cl)cc2c1-c1ccccc1`: the growth with T-47D breast was 74.3%; with BT-549 breast, 58.5%; with MDA-MB-435 melanoma it was 53.5%; in the test on SW-620 colon, 94.8%; in the test with MCF7 breast it was 47.6%; in the test with HCT-116 colon, 63.7%. For the same compound, the growth in the test on HCC-2998 colon was -0.061% (active); in the test on KM12 colon, 76.2%.

For `O=C(CN1C(=O)/C(=C/c2ccc(Cl)cc2)SC1=S)NCCCN1CCOCC1`, the growth in the test on T-47D breast was 84.3%; in the test with BT-549 breast, 102%; in the test with MDA-MB-435 melanoma, 102%; with SW-620 colon, 102%; with MCF7 breast it was 92.8%; with HCT-116 colon it was 102%. The growth with HCC-2998 colon was 102%; in the test with KM12 colon, 104%.

Turning to `O=C(COc1cccc(/C=C2\COc3ccc(Cl)cc3C2=O)c1)c1ccc(Cl)cc1`, the growth in the test with T-47D breast is 71.9%; with BT-549 breast it was 84.7%; in the test with MDA-MB-435 melanoma it was 91.2%; in the test on SW-620 colon, 51%; with MCF7 breast, 0.286% (active); with HCT-116 colon, 31.1%. Besides, the growth in the test on HCC-2998 colon was 129%; in the test with KM12 colon it was 77.1%.

`Cc1ccc(C(SCC(N)C(=O)O)(c2ccccc2)c2ccc(C)cc2)cc1` (stereo not given): the growth in the test on T-47D breast is 27.1%; in the test on BT-549 breast, 30.6%; in the test on MDA-MB-435 melanoma it was -23.5% (active); with SW-620 colon, 15.9%; with MCF7 breast it was 12.3%; in the test on HCT-116 colon it was 6.49% (active). Further, the figures for the growth in the test on HCC-2998 colon and in the test with KM12 colon were -20.5% (active) and 2.64% (active), respectively.

As to `COc1ccc(C2CC(c3ccc(Cl)cc3)=NN2/C=C2\SC(=S)N(NC(=O)Cc3ccccc3Nc3c(Cl)cccc3Cl)C2=O)cc1` (stereo not given), the growth is 49.5% in the test on T-47D breast; 79% in the test with BT-549 breast; 89.3% in the test with MDA-MB-435 melanoma; 90% in the test on SW-620 colon; 74.1% with MCF7 breast; 56.3% with HCT-116 colon. Also, the growth was 90.4% in the test on HCC-2998 colon and 85.4% with KM12 colon.

With `CCn1c(O)c(/C=N/NC(=O)C(C)c2ccc(CC(C)C)cc2)sc1=S` (stereo not given), the growth is 38% in the test on T-47D breast; 11.5% in the test on BT-549 breast; -44.4% (active) in the test on MDA-MB-435 melanoma; 27.3% in the test on SW-620 colon; 20.5% in the test with MCF7 breast; 11.6% with HCT-116 colon. Also, the growth is 29.5% with HCC-2998 colon and 18.7% with KM12 colon.

As for `C=CC(=O)Nc1cccc(Nc2nc(SC)nc(-c3cccc([N+](=O)[O-])c3)c2C#N)c1`, the growth is 42.7% with T-47D breast; 58.4% with BT-549 breast; 53% with MDA-MB-435 melanoma; 31.6% in the test with SW-620 colon; 28.5% in the test with MCF7 breast; 19.8% in the test with HCT-116 colon. Also, the growth was 48.2% in the test with HCC-2998 colon and 90.5% in the test on KM12 colon.
